Screening data deposited in PubChem by several laboratories.
GDH-TPI counter-1 = GDH-TPI coupled enzyme inhibition counter-screen; AID 588335; inhibition, % at 4.8 µM; GDH-TPI coupled enzyme counterscreen, NADH absorbance; actives 1.2% (n = 360,000); in the data active = inhibition above about 30%;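 note: 0% = DMSO wells and 100% = wells lacking the enzyme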
RecA splice inh = inhibitors of M. tuberculosis RecA intein splicing; P9WHJ3; cell-free RecA intein splicing, fluorescence; inhibition, % (concentration not given with the values); actives 0.75% (n = 290,000); AID 2221; in the data active = inhibition above about 30%;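 note: 0% = vehicle wells and 100% = reference inhibitor control wells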
UGM FP inh = inhibitors of M. tuberculosis UDP-galactopyranose mutase | inhibition, % at 10 µM | actives 0.06% (n = 320,000) | purified UGM, fluorescence polarization probe displacement | P9WIQ1 | AID 504406; in the data active = inhibition above about 10%, passing the limit was not always enough
Mtb bLac sens = beta-lactam sensitization of Mtb H37Rv; M. tuberculosis H37Rv growth with meropenem, percent inhibition; inhibition, % at 25 µM; actives 0.27% (n = 330,000);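 note: growth measured after seven days incubation then overnight dye step; 0% = bacteria only wells and 100% = bacteria with antibiotic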
Rv3671c protease = inhibitors of M. tuberculosis serine protease Rv3671c. P9WHR9. inhibition, % at 5.96 µM. actives 0.048% (n = 320,000); in the data active = inhibition above about 38%;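 note: extracellular domain of Rv3671c used as enzyme; 0% = enzyme with DMSO and 100% = no enzyme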
Target sequence (P9WHR9 whole entry, looked up, the tested form may be a part): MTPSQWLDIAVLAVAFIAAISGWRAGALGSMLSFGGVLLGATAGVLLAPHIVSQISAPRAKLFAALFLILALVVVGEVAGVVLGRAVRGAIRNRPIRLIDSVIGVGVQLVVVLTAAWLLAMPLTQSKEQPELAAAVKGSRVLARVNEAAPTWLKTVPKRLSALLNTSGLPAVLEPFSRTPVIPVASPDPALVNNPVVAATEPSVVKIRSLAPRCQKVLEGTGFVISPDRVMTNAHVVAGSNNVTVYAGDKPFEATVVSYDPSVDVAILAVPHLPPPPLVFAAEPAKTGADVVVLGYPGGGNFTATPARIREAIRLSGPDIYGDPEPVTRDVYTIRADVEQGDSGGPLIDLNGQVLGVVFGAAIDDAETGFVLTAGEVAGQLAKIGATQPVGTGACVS
Mtb FBA inh = Mtb fructose-bisphosphate aldolase inhibition; P9WQA3; purified M. tuberculosis FBA, fluorescence read-out; inhibition, % at 1 µM; actives 2.3% (n = 360,000); AID 588726; in the data active = inhibition above about 27%;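 note: 0% = vehicle and 100% = reference inhibitor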
Mtb FBA inh conf = Mtb FBA inhibition, confirmed. actives 78% (n = 5,600). purified M. tuberculosis FBA, fluorescence read-out. inhibition, % at 1 µM. AID 651616. shares compounds with Mtb FBA inh; in the data active = inhibition above about 27%;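 note: 0% = vehicle wells and 100% = reference inhibitor wells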
GDH-TPI counter-2 = inhibits GDH-TPI coupling enzymes, flagging Mtb FBA hits; AID 652141; GDH-TPI coupled enzyme counterscreen, fluorescence; actives 81% (n = 5,600); shares compounds with Mtb FBA inh; inhibition, % at 1 µM; in the data active = inhibition above about 10%
GDH-TPI dose = counter-screen for M. tuberculosis FBA inhibitors: GDH-TPI dose response. IC50, µM. shares compounds with Mtb FBA inh. actives 79% (n = 170). GDH-TPI coupled enzyme assay, fluorescence, artifact counterscreen. AID 652145
* marks the source's active call; other numbers are inactive results. The list is not random: actives were taken first. Their share in the collection is about 4%. Unless noted, the rule behind the calls is not given here.

`Cc1ccccc1NC(=O)/C(=C\c1cccs1)NC(=O)c1ccccc1` gave GDH-TPI counter-1 26, UGM FP inh 1, Mtb bLac sens -2, Rv3671c protease 2 and Mtb FBA inh 0.
Screening CC1(C)Cc2c(C#N)c(N3CCCC3)nc(-c3ccco3)c2CO1 returned GDH-TPI counter-1 8, RecA splice inh -36, UGM FP inh -1, Mtb bLac sens -1, Rv3671c protease 9 and Mtb FBA inh 6.
For CCc1sc(C(=O)Nc2cccnc2)cc1Br the results were GDH-TPI counter-1 5, RecA splice inh 2, UGM FP inh 0, Mtb bLac sens 0, Rv3671c protease -1 and Mtb FBA inh 1.
Screening Cc1c2n(c3ccccc13)CCC2=O returned GDH-TPI counter-1 6, RecA splice inh -1, UGM FP inh 1, Mtb bLac sens 3, Rv3671c protease -4, Mtb FBA inh 28*, Mtb FBA inh conf 77* and GDH-TPI counter-2 68*.
`CCOCCCNC(=O)C(NC(=O)c1ccccc1O)c1ccc(C)cc1` (centres undefined) gave GDH-TPI counter-1 4, RecA splice inh -4, UGM FP inh 0, Mtb bLac sens -4, Rv3671c protease -4, Mtb FBA inh 42*, Mtb FBA inh conf active and GDH-TPI counter-2 169*.
For NC(=O)c1ccccc1NS(=O)(=O)Cc1ccccc1 the results were GDH-TPI counter-1 4, RecA splice inh 0, UGM FP inh 3, Mtb bLac sens 5, Rv3671c protease -5, Mtb FBA inh 62*, Mtb FBA inh conf 84* and GDH-TPI counter-2 66*.
`CC1=CC2=NCC(O)CN2C=C1` (centres undefined) gave GDH-TPI counter-1 -4, RecA splice inh -1, UGM FP inh 2, Mtb bLac sens -9, Rv3671c protease -2, Mtb FBA inh 28*, Mtb FBA inh conf 12, GDH-TPI counter-2 -5 and GDH-TPI dose 9.3*.
Screening COc1cc(NS(=O)(=O)c2ccc(-n3cccn3)cc2)cc(OC)c1 returned GDH-TPI counter-1 -2 and Mtb FBA inh 0.
CCC(=O)OCCNc1cc(Sc2nc3ccccc3[nH]2)c2nonc2c1[N+](=O)[O-] was read as GDH-TPI counter-1 16, UGM FP inh 4, Mtb bLac sens 100, Rv3671c protease -14 and Mtb FBA inh -5.
Screening Cc1nn(-c2ccccc2)nc1C(N)=O returned GDH-TPI counter-1 -7, RecA splice inh -1, UGM FP inh 0, Mtb bLac sens -6, Rv3671c protease 9 and Mtb FBA inh 13.
Cc1oc2c(c(C)cc3oc(=O)c(CC(=O)N[C@@H](CC(C)C)C(=O)O)c(C)c32)c1C was read as GDH-TPI counter-1 11, RecA splice inh -3, UGM FP inh -3, Mtb bLac sens -1, Mtb FBA inh 31*, Mtb FBA inh conf 85* and GDH-TPI counter-2 64*.
Screening O=C(CCNC(=O)N1CC(=O)Nc2ccccc21)NCc1ccc(Cl)cc1 returned GDH-TPI counter-1 3 and Mtb FBA inh -3.
`N#Cc1ccc(OCC(=O)NNC(=O)C2CCCCC2)cc1` gave GDH-TPI counter-1 8, UGM FP inh -1, Mtb bLac sens 5, Rv3671c protease 6, Mtb FBA inh 30*, Mtb FBA inh conf 2 and GDH-TPI counter-2 0.
`COC(=O)c1sccc1NC(=O)Cc1ccc(OC)cc1` gave GDH-TPI counter-1 9, RecA splice inh 2, UGM FP inh 0, Mtb bLac sens -2, Rv3671c protease 2 and Mtb FBA inh -1.
`Cc1cccc(NC(=O)CN2C(=O)N/C(=C\c3ccc(-c4cccc(C(=O)O)c4)o3)C2=O)c1` gave GDH-TPI counter-1 18, RecA splice inh -37, UGM FP inh 3, Mtb bLac sens 2, Rv3671c protease -3, Mtb FBA inh 34*, Mtb FBA inh conf 189* and GDH-TPI counter-2 143*.
Screening O=c1c2c(nc3cc(-c4ccc(F)cc4)[nH]n13)CCC2 returned GDH-TPI counter-1 4, RecA splice inh -2, UGM FP inh -3, Mtb bLac sens 6, Rv3671c protease -2, Mtb FBA inh 38*, Mtb FBA inh conf 119* and GDH-TPI counter-2 81*.
Screening Cc1coc2c1c(C)cc1oc(=O)c(CC(=O)NCC(=O)O)c(C)c12 returned GDH-TPI counter-1 19, RecA splice inh -3, UGM FP inh 2, Mtb bLac sens -1, Mtb FBA inh 101*, Mtb FBA inh conf 141* and GDH-TPI counter-2 94*.
CSc1nc(N)c2c3c(sc2n1)CN(C)CC3 was read as GDH-TPI counter-1 21, RecA splice inh -4, UGM FP inh 2, Mtb bLac sens -2, Rv3671c protease -5, Mtb FBA inh 39*, Mtb FBA inh conf 48* and GDH-TPI counter-2 34*.
For CCN(CC)c1ccc(/C=N/Nc2ccc(C)cc2)c(O)c1 the results were GDH-TPI counter-1 7, UGM FP inh -1, Mtb bLac sens -6, Rv3671c protease -4 and Mtb FBA inh -6.
`CCCCOc1ccccc1C1NC(=O)CCC1[N+](=O)[O-]` (centres undefined) gave GDH-TPI counter-1 5, RecA splice inh 0, UGM FP inh -4, Mtb bLac sens 1, Rv3671c protease 5 and Mtb FBA inh 3.
For COc1cc(OC)cc(-c2c(-c3cccs3)c3cc(-c4ccc5[nH]ccc5c4)ccc3n2C)c1 the results were GDH-TPI counter-1 19, UGM FP inh -2, Mtb bLac sens 4, Rv3671c protease 6, Mtb FBA inh 35*, Mtb FBA inh conf 97* and GDH-TPI counter-2 66*.
For CCCn1nc2cc(C(=O)NCc3ccc(C)cc3)ccc2c1OCC the results were GDH-TPI counter-1 1, RecA splice inh 1, UGM FP inh -1, Mtb bLac sens 3, Rv3671c protease -4, Mtb FBA inh 52*, Mtb FBA inh conf 86* and GDH-TPI counter-2 63*.
CC(C)Oc1cccc(C2NC(=O)c3ccccc3O2)c1 (centres undefined) was read as GDH-TPI counter-1 9, RecA splice inh 0, UGM FP inh 0, Mtb bLac sens 3, Rv3671c protease -5 and Mtb FBA inh 8.
Screening COc1ccc(-c2ccc(CCC(=O)O)n2C(C)C)cc1 returned GDH-TPI counter-1 13, RecA splice inh -24, UGM FP inh -2, Mtb bLac sens 8, Rv3671c protease -8, Mtb FBA inh 32*, Mtb FBA inh conf 163* and GDH-TPI counter-2 114*.
Cc1cccn2c(=O)c3cc(C(=O)NC4CCCC4)c(=N)n(CCc4ccccc4)c3nc12 was read as GDH-TPI counter-1 5, RecA splice inh 1, UGM FP inh -2, Mtb bLac sens 89, Rv3671c protease 5, Mtb FBA inh 63*, Mtb FBA inh conf 119* and GDH-TPI counter-2 78*.
For COc1cc(/C=N/NC(=O)c2ccncc2)ccc1O the results were GDH-TPI counter-1 23, RecA splice inh -7, UGM FP inh -1, Mtb bLac sens 98, Rv3671c protease 3 and Mtb FBA inh -1.
